This is a sample that favours compounds with a hit; in the whole collection about 3.7% have one here.
ATXN2 expr inh = inhibitors of ATXN2 expression; Potency, µM (top dose mostly 57 µM), for inactives: top-dose activity change, negative = inhibition, most hits filed as inhibitors; 360,000 compounds, 0.72% hits; AID 1745845; HEK-293 ATXN2-luciferase reporter, luminescence, 24 h; further: on the % scale 0 is the no-effect control and ±100 the full control effect; nearly all actives have a fitted effect of over 55% in size
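qHTS (up to 57 uM final) was run with 24 h compound exposure of reporter cells at 37 °C. Each well was multiplexed: SteadyGlo luminescence measured ATXN2-luciferase expression after a fluorogenic Gly-Phe-AFC viability readout (25 uM final).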
HepG2 viability = counter-screen for TGF-b inhibitors: cytotoxicity in HepG2 cells; HepG2 CAGA-GFP viability, ATP luminescence, 18 h; Potency, µM (highest dose often 46.1 µM), without a hit: at the top dose activity change, negative = cytotoxicity, usual class: cytotoxic; 410,000 compounds, 0.76% hits
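CellTiter-Glo luminescence gave cytotoxicity after 18 hours at 37 degrees C. The cells were HepG2 CAGA-GFP in 1% FBS DMEM, stimulated with 500 pg/mL TGF-beta after compound addition. %Activity was normalised to no-cell wells (complete cell-killing) and DMSO (no toxicity), and curves were fitted and classified.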
GLP1R inv ag = inverse agonists of human GLP-1 receptor; P43220; HEK293 GLP-1R CRE-luciferase, luminescence, 24 h; GLP-1R form is constitutively active; Potency, µM (highest dose often 38.3 µM), for inactives: at the highest dose activity change, negative = inhibition, actives largely listed as inhibitors; 410,000 compounds, 1.6% hits; further: on the % scale 0 is the no-effect control and ±100 the full control effect; nearly all actives have a fitted effect of over 55% in size
Target sequence (P43220 whole entry, looked up): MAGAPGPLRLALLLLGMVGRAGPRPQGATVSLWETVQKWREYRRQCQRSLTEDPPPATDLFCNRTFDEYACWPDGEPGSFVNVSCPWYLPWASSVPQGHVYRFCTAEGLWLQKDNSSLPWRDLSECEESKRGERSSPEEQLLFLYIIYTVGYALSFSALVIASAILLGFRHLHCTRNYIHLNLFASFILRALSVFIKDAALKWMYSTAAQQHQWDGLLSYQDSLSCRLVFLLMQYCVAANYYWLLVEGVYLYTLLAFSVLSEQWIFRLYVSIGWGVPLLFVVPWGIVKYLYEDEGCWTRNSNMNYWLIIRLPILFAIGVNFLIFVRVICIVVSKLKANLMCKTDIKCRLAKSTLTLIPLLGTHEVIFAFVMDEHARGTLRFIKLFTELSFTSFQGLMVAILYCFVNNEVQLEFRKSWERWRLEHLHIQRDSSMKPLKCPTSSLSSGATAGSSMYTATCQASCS
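Inverse agonists were sought by their lowering of basal cAMP reporter luciferase output in HEK293 cells stably carrying constitutively active human GLP-1R, after 24 h compound treatment.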
TGFb SMAD3 inh = TGF-b pathway inhibition | AID 588855 | HepG2 CAGA-GFP TGF-b/SMAD3 reporter, GFP fluorescence, 18 h; TGF-beta stimulated, 500 pg/mL final | 410,000 compounds, 1.2% hits | Potency, µM (highest dose often 46.1 µM), for inactives: top-dose activity, negative = inhibition, actives largely listed as inhibitors; further: on the % scale 0 is the no-effect control and ±100 the full control effect; nearly all actives have a fitted effect of over 65% in size
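Cell-based qHTS in HEPG2 carrying a CAGA-GFP Smad reporter; compounds added before 500 pg/mL final TGF-beta, 18 h incubation at 37 degrees C, GFP fluorescence quantified per cell by imaging cytometry.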
GLP-1R agonist = GLP-1 receptor (human) agonism; P43220; HEK293 GLP-1R CRE-luciferase, luminescence, 4-6 h; cells express a hypersensitive GLP-1R form; Potency, µM (titrated, usually from 45.6 µM), without a hit: top-dose activation, usual class: activators; 380,000 compounds, 0.007% hits; AID 624172; further: % of control where 0% means no effect
ATXN viability = viability counter-screen for ATXN expression inhibitors; 400,000 compounds, 0.49% hits; S2 cells (HEK-293 line with an ATXN2-luciferase reporter) viability, CellTiter-Fluor protease fluorescence, 24 h; AID 651635; Potency, µM (titrated, usually from 56.7 µM), most hits filed as cytotoxic; further: nearly all actives have a fitted effect of over 40% in size
The depositor's hits bear a star; i = inactive; ? = inconclusive; nt = not tested or not shown. The call rests on the fitted dose curve; in most records, active means well fitted curve in the direction sought with a large enough effect; inconclusive means small, poorly fitted or top-dose-only effect, or another doubt; inactive means no such curve, though single readings can be large; an effect the other way counts as inactive or inconclusive. Potency means the concentration at half of the fitted maximal effect.

SMILES	ATXN2 expr inh	HepG2 viability	GLP1R inv ag	TGFb SMAD3 inh	GLP-1R agonist	ATXN viability
COc1cccc(CNC(=O)c2c(OC)cc(=O)n3c2CCN(C(=O)c2cc(C)ccc2C)CC3)c1	nt	nt	nt	nt	nt	i
C[C@@H]1[C@@H](Sc2ccccc2)CC(=O)O[C@@H]1c1ccc(-c2ccccc2)cc1	18µM*	11µM*	?	?	-2%	22µM*
Cc1ccc(C(C[N+](=O)[O-])n2nc(C)cc2C)cc1 (stereo not given)	-7%	7%	-11%	9%	-11%	i
CN(Cc1ccccc1)c1cc2c(c3c1ccn3C)C1CCC2O1 (stereo not given)	-27%	2%	-16%	?	5%	i
CN(C)C(=O)COc1ccccc1C(=O)OCC(=O)Nc1ccc(Oc2ccc(Br)cc2)cc1	nt	-7%	nt	-9%	nt	nt
COc1ccc2c(Sc3ccc(Cl)cc3)c(C(=O)NCCCN3CCCCC3)[nH]c2c1	25µM*	16µM*	?	?	nt	nt
Cc1cnc(C)c(-c2cccc3c2OC(CNC(=O)/C=C/c2ccc(F)c(F)c2)C3)n1 (stereo not given)	nt	nt	nt	nt	nt	i
O=C(Nc1cccc(Oc2ccccc2)c1)c1ccc(-n2cncn2)c2ccoc12	-24%	-24%	-4%	-3%	-3%	6.3µM*
Cc1cccc(NC(=O)CSc2nc3c(c(=O)[nH]2)CN(Cc2ccc4c(c2)OCO4)CC3)c1C	11%	-20%	4%	-19%	nt	i
Cn1c(=O)n(CCc2ccccc2)c(=O)c2c1nc1n2CCCN1CCc1ccccc1	-36%	-30%	2.2µM*	3%	-43%	i
CCCCC[C@H]1CN(CCCC)C(=O)[C@@H]1CC(=O)NCc1ccc(OC)cc1	-21%	-19%	-2%	?	0%	i
COc1ccc(NCc2nc3ccccc3n2CCOc2ccccc2C)cc1	-10%	-38%	?	?	nt	?
CCOC(=S)SSC(=S)OCC	nt	nt	nt	nt	9%	nt
CCOc1ccccc1Nc1ccnc2cc(Cl)ccc12	?	-15%	?	?	9%	?
CCOC(=O)C1(CCOc2ccccc2)CCN(Cc2ccc(OCC)c(CO)c2)CC1	-35%	-30%	11µM*	-23%	-1%	?
CC(C)(C)n1ncc2c(=O)n(Cc3ccccc3Cl)cnc21	nt	-4%	nt	-9%	nt	nt
O=C(CNC1=NCCS1)c1c[nH]c2ccccc12	nt	-12%	nt	-2%	nt	nt
COc1ccccc1-c1nc(SCc2ccccn2)n[nH]1	58%	13µM*	7%	0%	26%	i
Cc1ccc(N(C(=O)Cc2cccs2)C(C(=O)NC2CCCCC2)c2ccccn2)cc1C (stereo not given)	-17%	-53%	?	?	9%	28µM*
O=C(NCCc1ccccn1)C1CC12CCN(C(=O)c1cccc(C(F)(F)F)c1)CC2 (stereo not given)	nt	nt	nt	nt	nt	i
COC(=O)CC(NC1CCN(c2nc(C)c3cc4c(cc3n2)CCC4)CC1)C(=O)OC (stereo not given)	nt	nt	nt	nt	nt	i
Cn1ccc2c(N(Cc3ccccc3)Cc3ccccc3)cc3c(c21)C1CCC3O1 (stereo not given)	11%	1%	-16%	10µM*	1%	i

Compound activity: PubChem, National Center for Advancing Translational Sciences (NCATS)
